# Data as given in paper PMC8384837, “Expanding the binding specificity for RNA recognition by a PUF domain”.
# Assays:
# Test in all cases: yeast three-hybrid, YBZ-1, SC-Leu-His + 0.5 mM 3-AT, 4 days
# Conditions in all cases: tags: N-Gal4 AD-HA kept; label: inside an RPR1-promoter hybrid RNA with tandem MS2 sites; ssRNA
# PUM1 PUF domain R4-SPL = PUM1 PUF domain R4-SPL (Homo sapiens, UniProt Q14671 828-1176, N971S;H972P;Q975L)
# Procedure, shortened: (§1)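 The interaction score is the logarithmic change in variant frequency from input to selection. It uses log2, with a pseudocount of 1 for absent variants, and frequencies came from PCR-amplified, Illumina-sequenced repeat regions. The libraries were Pumilio-1 PUF domains randomized at the three base-contacting residues per repeat, co-expressed with matching RNA elements in strain YBZ-1 (LexA–MS2 coat fusion, HIS3 reporter). Plating lasted four days on SC-Leu (input) or SC-Leu-His + 0.5 mM 3-AT (selection).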
# PUM1 PUF domain R3-VCQ = PUM1 PUF domain R3-VCQ (Homo sapiens, UniProt Q14671 828-1176, C935V;R936C)
# PUM1 PUF domain R3-VCQ, sequence (Q14671 828-1176 C935V/R936C): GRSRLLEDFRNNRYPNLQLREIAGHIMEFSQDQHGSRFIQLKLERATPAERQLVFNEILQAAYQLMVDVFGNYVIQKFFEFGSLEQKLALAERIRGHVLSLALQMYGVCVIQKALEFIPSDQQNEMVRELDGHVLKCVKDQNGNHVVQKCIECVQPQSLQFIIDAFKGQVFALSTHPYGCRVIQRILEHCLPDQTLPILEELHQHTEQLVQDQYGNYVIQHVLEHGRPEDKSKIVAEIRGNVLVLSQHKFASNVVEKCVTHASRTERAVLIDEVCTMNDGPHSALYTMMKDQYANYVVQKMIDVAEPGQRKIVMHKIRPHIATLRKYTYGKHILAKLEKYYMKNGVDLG
# Procedure, shortened: as §1
# PUM1 PUF domain R4-AQS = PUM1 PUF domain R4-AQS (Homo sapiens, UniProt Q14671 828-1176, N971A;H972Q;Q975S)
# PUM1 PUF domain R4-AQS, sequence (Q14671 828-1176 N971A/H972Q/Q975S): as the sequence (Q14671 828-1176 C935V/R936C) above, with V108C, C109R, N144A, H145Q, Q148S counted along it
# Procedure, shortened: as §1
# PUM1 PUF domain R1-GGR = PUM1 PUF domain R1-GGR (Homo sapiens, UniProt Q14671 828-1176, S863G;R864G;Q867R)
# PUM1 PUF domain R1-GGR, sequence (Q14671 828-1176 S863G/R864G/Q867R): as the sequence (Q14671 828-1176 C935V/R936C) above, with S36G, R37G, Q40R, V108C, C109R counted along it
# Procedure, shortened: as §1
# PUM1 PUF domain R1-KTR = PUM1 PUF domain R1-KTR (Homo sapiens, UniProt Q14671 828-1176, S863K;R864T;Q867R)
# PUM1 PUF domain R1-KTR, sequence (Q14671 828-1176 S863K/R864T/Q867R): as the sequence (Q14671 828-1176 C935V/R936C) above, with S36K, R37T, Q40R, V108C, C109R counted along it
# Procedure, shortened: as §1
# PUM1 PUF domain R8-MYL = PUM1 PUF domain R8-MYL (Homo sapiens, UniProt Q14671 828-1176, N1122M;Q1126L)
# PUM1 PUF domain R8-MYL, sequence (Q14671 828-1176 N1122M/Q1126L): as the sequence (Q14671 828-1176 C935V/R936C) above, with V108C, C109R, N295M, Q299L counted along it
# Procedure, shortened: as §1
# PUM1 PUF domain R5-KLM = PUM1 PUF domain R5-KLM (Homo sapiens, UniProt Q14671 828-1176, C1007K;R1008L;Q1011M)
# PUM1 PUF domain R5-KLM, sequence (Q14671 828-1176 C1007K/R1008L/Q1011M): as the sequence (Q14671 828-1176 C935V/R936C) above, with V108C, C109R, C180K, R181L, Q184M counted along it
# Procedure, shortened: as §1
# PUM1 PUF domain R5-KGI = PUM1 PUF domain R5-KGI (Homo sapiens, UniProt Q14671 828-1176, C1007K;R1008G;Q1011I)
# PUM1 PUF domain R5-KGI, sequence (Q14671 828-1176 C1007K/R1008G/Q1011I): as the sequence (Q14671 828-1176 C935V/R936C) above, with V108C, C109R, C180K, R181G, Q184I counted along it
# Procedure, shortened: as §1
# PUM1 PUF domain R3-MCK = PUM1 PUF domain R3-MCK (Homo sapiens, UniProt Q14671 828-1176, C935M;R936C;Q939K)
# PUM1 PUF domain R3-MCK, sequence (Q14671 828-1176 C935M/R936C/Q939K): as the sequence (Q14671 828-1176 C935V/R936C) above, with V108M, Q112K counted along it
# Procedure, shortened: as §1
# PUM1 PUF domain R5-HQD = PUM1 PUF domain R5-HQD (Homo sapiens, UniProt Q14671 828-1176, C1007H;R1008Q;Q1011D)
# PUM1 PUF domain R5-HQD, sequence (Q14671 828-1176 C1007H/R1008Q/Q1011D): as the sequence (Q14671 828-1176 C935V/R936C) above, with V108C, C109R, C180H, R181Q, Q184D counted along it
# Procedure, shortened: as §1
# PUM1 PUF domain R4-SPL, sequence (Q14671 828-1176 N971S/H972P/Q975L): as the sequence (Q14671 828-1176 C935V/R936C) above, with V108C, C109R, N144S, H145P, Q148L counted along it
sequence,measurement,setting,value
GGCUAGAACUAGUGGAUCCCCCGGCGCCCGGCGGCUCGAGCCCGGGUAAGUGUAAAUAGUCUGCAUGCCGCCGGGCGCCAUGCCUGCAGGUCGACUCUAGAAAACAUG,binding signal,PUM1 PUF domain R4-SPL,2.38 log2 enrichment (interaction score)
same,binding signal,PUM1 PUF domain R3-VCQ,2.76 log2 enrichment (interaction score)
same,binding signal,PUM1 PUF domain R4-AQS,2.27 log2 enrichment (interaction score)
GGCUAGAACUAGUGGAUCCCCCGGCGCCCGGCGGCUCGAGCCCGGGUAAGUGUAAAUUGUCUGCAUGCCGCCGGGCGCCAUGCCUGCAGGUCGACUCUAGAAAACAUG,binding signal,PUM1 PUF domain R1-GGR,1.86 log2 enrichment (interaction score)
same,binding signal,PUM1 PUF domain R1-KTR,4.86 log2 enrichment (interaction score)
GGCUAGAACUAGUGGAUCCCCCGGCGCCCGGCGGCUCGAGCCCGGGUAAGCGUAAAUAGUCUGCAUGCCGCCGGGCGCCAUGCCUGCAGGUCGACUCUAGAAAACAUG,binding signal,PUM1 PUF domain R8-MYL,2.58 log2 enrichment (interaction score)
GGCUAGAACUAGUGGAUCCCCCGGCGCCCGGCGGCUCGAGCCCGGGUAAGUGUCAAUAGUCUGCAUGCCGCCGGGCGCCAUGCCUGCAGGUCGACUCUAGAAAACAUG,binding signal,PUM1 PUF domain R5-KLM,2.69 log2 enrichment (interaction score)
same,binding signal,PUM1 PUF domain R5-KGI,3.97 log2 enrichment (interaction score)
GGCUAGAACUAGUGGAUCCCCCGGCGCCCGGCGGCUCGAGCCCGGGUAAGUGUAUAUAGUCUGCAUGCCGCCGGGCGCCAUGCCUGCAGGUCGACUCUAGAAAACAUG,binding signal,PUM1 PUF domain R4-SPL,1.39 log2 enrichment (interaction score)
GGCUAGAACUAGUGGAUCCCCCGGCGCCCGGCGGCUCGAGCCCGGGUAAGUGUAAGUAGUCUGCAUGCCGCCGGGCGCCAUGCCUGCAGGUCGACUCUAGAAAACAUG,binding signal,PUM1 PUF domain R3-MCK,4.78 log2 enrichment (interaction score)
GGCUAGAACUAGUGGAUCCCCCGGCGCCCGGCGGCUCGAGCCCGGGUAAGUGUUAAUAGUCUGCAUGCCGCCGGGCGCCAUGCCUGCAGGUCGACUCUAGAAAACAUG,binding signal,PUM1 PUF domain R5-HQD,3.03 log2 enrichment (interaction score)
same,binding signal,PUM1 PUF domain R5-KLM,0.44 log2 enrichment (interaction score)
GGCUAGAACUAGUGGAUCCCCCGGCGCCCGGCGGCUCGAGCCCGGGUAAGUGUAAAUCGUCUGCAUGCCGCCGGGCGCCAUGCCUGCAGGUCGACUCUAGAAAACAUG,binding signal,PUM1 PUF domain R1-GGR,3.41 log2 enrichment (interaction score)
GGCUAGAACUAGUGGAUCCCCCGGCGCCCGGCGGCUCGAGCCCGGGUAAGUGUAAUUAGUCUGCAUGCCGCCGGGCGCCAUGCCUGCAGGUCGACUCUAGAAAACAUG,binding signal,PUM1 PUF domain R3-VCQ,0.32 log2 enrichment (interaction score)
